According to PubChem BioAssay AID1159580 (chemical genetic matrix, 2015):
Hit rate of the full screen: of about 5,500 compounds, about 2,000 (36%) were called active. Inconclusive results (about 18%) are left out. Cut-off read from the data, not from the text of the source: active = normalized growth mostly below about 0.91 (no sharp cut-off); inconclusive = no clear call, values can overlap the other calls; inactive = mostly above about 0.92. The list shows a part of the results.

Test: chemical genetic growth profiling, strain panel (AID 1159580);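 note: tested at 20 µM; growth read once vehicle control cultures reached saturation at 30 °C; 1 = growth at the plate median or of vehicle wells; lower values mean less growth of the strain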
Details: S. cerevisiae deletion strains, growth OD
[1] = locus YHR030C, strain SLT2, active compounds read low
[2] = locus YJR075W, strain HOC1, active compounds read low
[3] = locus YNL153C, strain GIM3, active compounds read low
[4] = locus YPL055C, strain LGE1, active compounds read low
[5] = locus YPL241C, strain CIN2, active compounds read low

Measured: normalized growth

O=C1ON=C(c2ccccc2)/C1=C/c1ccc(Cl)cc1
active: locus YAL013W, strain DEP1, active compounds read low 0.174 | locus YBR229C, strain ROT2, active compounds read low 0.145 | locus YDL101C, strain DUN1, active compounds read low 0.203 | locus YDL134C, strain PPH21, active compounds read low 0.77 | locus YEL061C, strain CIN8, active compounds read low 0.637 | locus YGR078C, strain PAC10, active compounds read low 0.138 | [1] 0.16 | locus YHR087W, strain rtc3, active compounds read low 0.172 | locus YJR043C, strain POL32, active compounds read low 0.198 | [2] 0.129 | locus YKL190W, strain CNB1, active compounds read low 0.523 | locus YLR039C, strain RIC1, active compounds read low 0.782 | locus YLR058C, strain SHM2 (second series), active compounds read low 0.311 | locus YLR085C, strain ARP6, active compounds read low 0.297 | locus YML094W, strain GIM5, active compounds read low 0.584 | locus YMR219W, strain ESC1, active compounds read low 0.172 | [3] 0.105 | locus YNL298W, strain CLA4 (second series), active compounds read low 0.481 | locus YNL322C, strain KRE1, active compounds read low 0.472 | locus YNR030W, strain Alg12, active compounds read low 0.462 | [4] 0.11 | [5] 0.331 | locus YPR135W, strain CTF4, active compounds read low 0.294
inactive: locus YLR262C, strain YPT6, active compounds read low 0.834

CC(=O)[C@]1(O)Cc2c(O)c3c(c(O)c2[C@@H](O[C@H]2C[C@H](N)[C@H](O)[C@H](C)O2)C1)C(=O)c1ccccc1C3=O
active: locus YAL040C, strain CLN3, active compounds read low 0.208 | locus YCL061C, strain MRC1 (second series), active compounds read low 0.0781 | locus YDR150W, strain NUM1, active compounds read low 0.0885 | locus YDR363W, strain ESC2, active compounds read low 0.478 | locus YER002W, strain NOP16, active compounds read low 0.193 | locus YGR229C, strain SMI1, active compounds read low 0.0661 | [2] 0.0942 | locus YMR263W, strain SAP30, active compounds read low 0.785 | locus YNL128W, strain TEP1, active compounds read low 0.18 | [3] 0.59 | locus YNL175C, strain NOP13, active compounds read low 0.178 | locus YNL197C, strain WHI3, active compounds read low 0.183 | locus YNL224C, strain SQS1, active compounds read low 0.165 | locus YOR083W, strain WHI5 (second series), active compounds read low 0.178 | [4] 0.0958 | [5] 0.0639

COc1cccc2c1C(=O)c1c(O)c3c(c(O)c1C2=O)C[C@@](O)(C(C)=O)C[C@@H]3O[C@H]1C[C@H](N)[C@H](O)[C@H](C)O1
active: locus YAL021C, strain ccr4, active compounds read low 0.872 | locus YBR009C, strain hhf1, active compounds read low 0.894 | locus YDR159W, strain sac3, active compounds read low 0.836 | locus YER015W, strain faa2, active compounds read low 0.914 | locus YER155C, strain BEM2 (second series), active compounds read low 0.802 | locus YGL240W, strain doc1, active compounds read low 0.621 | locus YGL253W, strain hxk2, active compounds read low 0.907 | locus YJL115W, strain asf1, active compounds read low 0.885 | locus YJL129C, strain trk1, active compounds read low 0.53 | locus YJL166W, strain qcr8, active compounds read low 0.827 | locus YLR320W, strain mms22, active compounds read low 0.727 | locus YMR205C, strain PFK2, active compounds read low 0.873 | locus YNL071W, strain lat1, active compounds read low 0.848 | locus YNL248C, strain rpa49, active compounds read low 0.706 | locus YPL078C, strain atp4, active compounds read low 0.891
inactive: locus YAL026C, strain drs2, active compounds read low 0.959 | locus YAL030W, strain snc1, active compounds read low 0.946 | locus YBL061C, strain skt5, active compounds read low 0.953 | locus YBR023C, strain chs3, active compounds read low 0.953 | locus YBR231C, strain swc5, active compounds read low 0.913 | locus YBR279W, strain paf1, active compounds read low 0.968 | locus YCL011C, strain gbp2, active compounds read low 0.969 | locus YCL016C, strain dcc1, active compounds read low 1 | locus YCL069W, strain vba3, active compounds read low 0.966 | locus YCR088W, strain abp1, active compounds read low 0.981 | locus YDL005C, strain med2, active compounds read low 0.962 | locus YDL040C, strain nat1, active compounds read low 0.941 | locus YDR001C, strain nth1, active compounds read low 0.958 | locus YDR069C, strain doa4, active compounds read low 0.922 | locus YDR137W, strain rgp1, active compounds read low 0.956 | locus YDR195W, strain ref2 0.983 | locus YDR297W, strain sur2, active compounds read low 0.967 | locus YDR334W, strain swr1, active compounds read low 0.903 | locus YDR335W, strain msn5, active compounds read low 0.987 | locus YDR392W, strain spt3, active compounds read low 0.976 | locus YEL003W, strain gim4, active compounds read low 0.989 | locus YEL037C, strain rad23, active compounds read low 0.974 | locus YEL061C, strain CIN8 (second series), active compounds read low 0.951 | locus YER016W, strain bim1, active compounds read low 0.993 | locus YER111C, strain swi4, active compounds read low 0.991 | locus YFR010W, strain ubp6, active compounds read low 0.91 | locus YGL167C, strain pmr1, active compounds read low 0.986 | locus YGL173C, strain kem1, active compounds read low 0.97 | locus YGL227W, strain vid30, active compounds read low 0.941 | locus YHR013C, strain ard1, active compounds read low 0.933 | locus YHR027C, strain rpn1, active compounds read low 0.94 | [1] 0.994 | locus YHR079C, strain IRE1, active compounds read low 0.989 | locus YHR142W, strain chs7, active compounds read low 0.956 | locus YJL092W, strain hpr5, active compounds read low 0.975 | locus YJL095W, strain BCK1 (second series), active compounds read low 0.977 | locus YJL095W, strain BCK1, active compounds read low 1.01 | locus YJL154C, strain vps35, active compounds read low 0.957 | locus YJL164C, strain tpk1, active compounds read low 0.97 | locus YJR066W, strain TOR1, active compounds read low 0.954 | locus YKL160W, strain elf1, active compounds read low 0.963 | locus YKR026C, strain gcn3, active compounds read low 0.971 | locus YKR091W, strain srl3, active compounds read low 0.971 | locus YLL001W, strain dnm1, active compounds read low 0.981 | locus YLL026W, active compounds read low 0.986 | locus YLL041C, strain sdh2, active compounds read low 0.971 | locus YLR027C, strain aat2, active compounds read low 0.976 | locus YLR113W, strain HOG1, active compounds read low 1.01 | locus YLR221C, strain rsa3, active compounds read low 0.977 | locus YLR258W, strain gsy2, active compounds read low 0.991 | locus YLR262C, strain YPT6 (second series), active compounds read low 0.919 | locus YLR342W, strain FKS1, active compounds read low 0.967 | locus YLR357W, strain rsc2, active compounds read low 0.917 | locus YLR370C, strain arc18, active compounds read low 0.97 | locus YLR384C, strain iki3, active compounds read low 0.966 | locus YML120C, strain ndi1, active compounds read low 0.959 | locus YMR058W, strain fet3, active compounds read low 0.922 | locus YMR125W, strain sto1, active compounds read low 0.966 | locus YMR129W, active compounds read low 0.978 | locus YMR231W, strain pep5, active compounds read low 0.968 | locus YNL183C, strain NPR1, active compounds read low 0.971 | locus YNL209W, strain ssb2, active compounds read low 0.945 | locus YNL322C, strain KRE1 (second series), active compounds read low 0.975 | locus YNR049C, strain mso1, active compounds read low 0.965 | locus YOR001W, strain rrp6, active compounds read low 0.96 | locus YOR070C, strain gyp1, active compounds read low 0.977 | locus YOR080W, strain dia2, active compounds read low 0.951 | locus YOR083W, strain WHI5, active compounds read low 0.972 | locus YOR106W, strain vam3, active compounds read low 0.911 | locus YOR231W, strain MKK1, active compounds read low 1.01 | locus YOR265W, strain rbl2, active compounds read low 0.949 | locus YOR270C, strain vph1, active compounds read low 0.919 | locus YOR290C, strain snf2, active compounds read low 0.995 | locus YPL051W, strain arl3, active compounds read low 0.958 | locus YPL106C, strain sse1, active compounds read low 1.1 | locus YPL240C, strain hsp82, active compounds read low 0.98 | locus YPL256C, strain CLN2, active compounds read low 0.987
